Measurements taken from PubChem BioAssay AID902 (National Center for Advancing Translational Sciences (NCATS), 2007).
Several values for one entry are separate records, joined by “and”; a condition that tells them apart may be missing. Equal entries are not always repeated. Among all 130,000 compounds or so, about 1,900 (1.5%) were called active. About 5% were inconclusive and are not listed. Calls follow the shape of the dose curve; as a rule, active = well fitted cell-killing curve with a large enough effect; inconclusive = small, poorly fitted or top-dose-only effect; inactive = no such curve, though single readings can be large or run the other way. Shown is part of a subset that was picked to be rich in actives. Where a call stands in place of a potency, no number is given. A structure can be active in one record and inactive in another.

Experiment: qHTS Screen for Compounds that Selectively Target Cancer Cells with p53 Mutations: Cytotoxicity of p53ts Cells at the Nonpermissive Temperature; also: nearly all actives have a fitted effect of over 55% in size
Conditions: H1299-p53A138V viability at 39C, ATP luminescence, 24 h; series mostly up to 46.1 µM
Potency is read from the fitted curve at half-maximal effect.

| SMILES | Potency |
| --- | --- |
| Cn1nc(-c2ccccc2)c(-c2ccccc2)c(C(=O)Nc2ccc(S(N)(=O)=O)cc2)c1=O | inactive |
| Cc1cccc(N2CCN(S(=O)(=O)c3ccc4[nH]c5c(c4c3)CCCCC5)CC2)c1C | inactive |
| CCC(C)NC(=O)Cn1c(=O)n(-c2ccc(Cl)cc2)c(=O)c2c3c(sc21)CCCC3 (stereo not given) | inactive |
| COc1ccc(C2C(C(C)=O)=C(O)C(=O)N2Cc2cccnc2)cc1 (stereo not given) | inactive |
| Cc1ccc(CNC(=O)c2ccc(CS(=O)Cc3cccc(Cl)c3)o2)cc1 (stereo not given) | inactive |
| CCOC(=O)c1ccccc1NS(=O)(=O)c1ccc(OC)cc1 | inactive |
| CCOc1ccc(N(Cc2ccccc2)C(=O)c2nc(S(C)(=O)=O)ncc2Cl)cc1 | 3.98 µM (active) |
| O=C(CC(c1cccs1)N1Cc2ccccc2C1=O)Nc1ccc(F)c(F)c1 (stereo not given) | inactive |
| COc1ccc(CCN2C(=O)c3[nH]nc(-c4ccccc4O)c3C2c2ccc(C)cc2)cc1OC (stereo not given) | inactive |
| COc1ccc(CCN(C)CCN2C(=O)c3ccccc3C2=O)cc1OC | inactive |
| O=C(Nc1nc2c(s1)CCCC2)c1ccccc1F | 10 µM (active) |
| CCOc1ccc(C(=O)/C=C/c2cn(CC(O)CN3CCCCCC3)c3ccccc23)cc1 (stereo not given) | 10 µM (active) |
| Cc1oc2ccc(O)c(CN3CCC(C)CC3)c2c1C(=O)Nc1ccccc1 | inactive |
| COc1ccc(CCNC(=O)c2cc3cccc4c3n2CC(C)S4)c(OC)c1OC (stereo not given) | inactive |
| CC1Cc2cc(S(=O)(=O)CCC(=O)Nc3ccc(F)c(Cl)c3)ccc2N1C(=O)C1CC1 (stereo not given) | inactive |
| Cc1ccccc1CSCCNC(=O)C1CCN(S(=O)(=O)Cc2ccccc2)CC1 | inactive |
| CCCc1[nH]nc2c1C(c1ccc(Br)s1)C(C#N)=C(N)O2 (stereo not given) | inactive |
| CCC(C)c1ccc2oc(-c3ccc(NC(=O)c4cc5ccccc5o4)cc3)nc2c1 (stereo not given) | inactive |
| Cc1ccc2cc3cc(C(=O)N4CCCCCC4)oc3nc2c1 | 15.8 µM (active) |
| O=C(/C=C/c1cn(CC(O)CN2CCc3ccccc32)c2ccccc12)c1ccc(Br)cc1 (stereo not given) | inactive |
| Cc1cccc(N2CCN(C(=O)c3ccc4c(c3)CCN4S(=O)(=O)c3ccccc3)CC2)c1C | inactive |
| O=C(NCCCN1CCN(C2CCCCC2)CC1)Nc1ccccc1C(F)(F)F | inactive |
| Cn1c(=O)nc2n(-c3ccc(Br)cc3)c3cccc(Cl)c3cc-2c1=O | inactive |
| CCS(=O)(=O)N1CCc2cc(C(=O)NCc3ccc(C)cc3)ccc21 | inactive |

| SMILES | Potency |
| --- | --- |
| CCC(=O)Nc1cccc(C(=O)OCc2cc(=O)n3nc(CC)sc3n2)c1 | inactive |
| CCC1(C)CC(=O)c2c(ccc3oc(C(=O)Nc4ccc(C(C)=O)cc4)c(C)c23)O1 (stereo not given) | inactive |
| Cc1ccsc1C(=O)OCC(=O)c1cc(C)n(CC2CCCO2)c1C (stereo not given) | 7.94 µM (active) |
| O=S(=O)(c1ccc(C2CCCCC2)cc1)N1CCN(c2ccc(Cl)c(Cl)c2)CC1 | inactive |
| CC(C)c1ccc(NC(=O)c2ccc(Cn3nc(N4CCN(c5ccccc5)CC4)ccc3=O)o2)cc1 | inactive |
| Cc1ccccc1-c1nc(CS(=O)(=O)CC(=O)Nc2cc(Cl)cc(Cl)c2)c(C)o1 | 20 µM (active) |
| Cc1ccc(Nc2c(-c3ccc(C)s3)nc3ccccn23)cc1 | inactive |
| Cc1ccc(N2CC(NC(=O)Cc3cccs3)CC2=O)cc1 (stereo not given) | inactive |
| COc1ccc(OCCn2cc(C(=O)C3CCCCC3)c3ccccc32)cc1 | inactive |
| O=C(O)c1ccc(Cn2c(SCc3ccc(F)cc3)nc3ccncc32)cc1 | inactive |
| COc1ccc(Cn2c(=O)c3oc4ccccc4c3n(CC(=O)Nc3ccc(F)cc3F)c2=O)cc1 | inactive |
| Cc1cccc(OCCSc2nc3ccccc3n2CC(=O)N2CCCCC2)c1C | inactive |
| O=C(CCOc1ccccc1)N(Cc1cccnc1)c1nc2ccc(Cl)cc2s1 | inactive |
| CSc1nc(Nc2ccc(F)cc2)cc(-c2ccccc2)n1 | 12.6 µM (active) |
| O=C(O)c1ccc(NC(=O)c2cccs2)cc1 | inactive |
| CCc1nn(CC(=O)Nc2cccc(C)c2C)c(=O)c2cc3sccc3n12 | inactive |
| CC(C)c1ccc(-c2nn[nH]n2)cc1 | 12.6 µM (active) |
| Cc1ccccc1-c1nc(CS(=O)(=O)CC(=O)N2CCc3ccccc3C2)c(C)o1 | inactive |
| O=C(CN1CCN(Cc2ccc(Cl)cc2)C1=O)NCc1ccc(F)cc1 | inactive |
| CCC(=O)N1c2ccccc2CC1C(=O)N1CCN(c2ccccc2)CC1 (stereo not given) | inactive |
| CCc1cccc(NC(=O)Cn2nc(CC)n3c(cc4cc(C)ccc43)c2=O)c1 | 25.1 µM (active) |
| Cc1oc2ccc(O)c(CN3CCOCC3)c2c1C(=O)Nc1cccc(Cl)c1C | inactive |
| COc1ccc(-c2noc(CSc3nnc(-c4ccccc4)n3-c3ccc(F)cc3)n2)c(OC)c1 | inactive |
| CSc1nn(Cc2cccc(C)c2)c(N)c1S(=O)(=O)c1ccccc1 | inactive |

| SMILES | Potency |
| --- | --- |
| Cc1c2cnn(-c3ccccc3)c(=O)c2c(C)n1C(C)C(=O)Nc1ccc(Br)cc1F (stereo not given) | inactive |
| CCC1CCCCN1S(=O)(=O)c1ccc(NC(=O)c2cc(=O)c3ccccc3o2)cc1 (stereo not given) | inactive |
| COc1ccccc1N1CCN(Cc2nnnn2CCc2ccccc2)CC1 | inactive |
| CCC(=O)N1c2ccc(S(=O)(=O)CCC(=O)N3CCN(c4ccccc4)CC3)cc2CC1C (stereo not given) | inactive |
| CCCc1nnc(NC(=O)CN2C(=O)c3ccccc3S2(=O)=O)s1 | 12.6 µM (active) |
| COc1ccc(CNC(=O)CSc2n[nH]c(-c3ccc(F)cc3)n2)cc1 | inactive |
| Cc1noc(/C=C/N(C)C)c1S(=O)(=O)N1CCCC(C(=O)Nc2cccc(F)c2)C1 (stereo not given) | inactive |
| COc1ccc(OC)c(CCNC(=O)CCCn2c(=O)c3cccn3c3cccnc32)c1 | inactive |
| CN(C(=O)c1ccc2c(c1)N(Cc1cccc(Cl)c1)C(=O)c1ccccc1S2=O)C1CCCCC1 (stereo not given) | inactive |
| Cn1c(=NC(=O)c2cnccn2)sc2ccccc21 | 10 µM (active) |
| COc1ccc(C2C(C#N)=C(N)Oc3n[nH]c(C)c32)cc1CN1CCN(c2ccc(F)cc2)CC1 (stereo not given) | inactive |
| Cc1ccc(NC(=O)c2cccc(N(C)C)c2)cc1NC(=O)c1ccc(O)cc1 | 7.94 µM (active) |
| CCSc1ncc(Cl)c(C(=O)Nc2cc(C)ccc2C)n1 | inactive |
| O=C(NCC(c1cccnc1)N1CCc2ccccc21)c1cccc(C(F)(F)F)c1 (stereo not given) | inactive |
| COc1ccc(-c2cc(-c3nc(-c4cc(OC)c(OC)c(OC)c4)no3)[nH]n2)c(OC)c1 | inactive |
| O=C(CSc1ncc(-c2ccccc2)[nH]1)Nc1ccc(F)cc1F | inactive |
| CN(C)S(=O)(=O)c1ccc(C(=O)N(Cc2cccnc2)c2nc3c(F)cc(F)cc3s2)cc1 | inactive |
| CCN(CC)S(=O)(=O)c1cc(C(=O)Nc2ccccn2)ccc1C | 12.6 µM (active) |
| Cc1ccc(N(CC(=O)NCc2ccc(Cl)cc2)S(=O)(=O)N(C)C)cc1 | inactive |
| COc1ccccc1Nc1cc(C(=O)NCCCN(C)C2CCCCC2)c2ccccc2n1 | 10 µM (active) |
| CCCS(=O)(=O)c1ncc(Cl)c(C(=O)Nc2scc(-c3ccccc3)c2C(=O)OCC)n1 | 7.94 µM (active) |
| Cn1nnnc1SCCNCc1ccc(Cl)c(Cl)c1 | inactive |
| CCc1cccc(-n2nnc(-c3nsc(NC(=O)c4ccc(C)cc4)n3)c2C)c1 | inactive |
| CCOC(=O)C1=C(c2ccc(OC)cc2)C(=O)c2ccccc2C1=O | 7.08 µM (active) |

| SMILES | Potency |
| --- | --- |
| Cc1ccc(C(=O)Nc2ccc3[nH]c(=O)c(=O)[nH]c3c2)cc1 | inactive |
| O=C(NCc1ccccc1)c1cc(-c2cccc(Cl)c2)on1 | inactive |
| CCCCCn1c(=O)[nH]c2cc(C(=O)Nc3ccc(F)cc3)ccc2c1=O | inactive |
| COc1ccc(-n2ncc3c(N4CCc5ccccc54)ncnc32)cc1 | inactive |
| Cc1cccc(N2CCN(c3ccc(C(=O)O)cc3NC(=O)c3ccccc3F)CC2C)c1 (stereo not given) | inactive |
| Cc1ccc(C)c(N2CCN(c3ccc4cc(S(=O)(=O)N5CCC(C)CC5)ccc4n3)CC2)c1 | inactive |
| CNC(=O)CN1C(=O)c2cccnc2Sc2ccccc21 | inactive |
| c1ccc(CNc2ncnc3[nH]ncc23)cc1 | inactive |
| Cc1cccc(Cn2c(SCc3ccc(C(=O)N4CCC(C)CC4)cc3)nc3ccncc32)c1 | inactive |
| COc1ccc(Nc2cc(C(=O)NCCCN(C)c3ccccc3)c3ccccc3n2)c(OC)c1 | inactive |
| CN1CCC[C@@H]1CCO[C@](C)(c1ccccc1)c1ccc(Cl)cc1 | inactive and 12.6 µM (active) |
| CCCCN(CCCNC(=O)c1cc(Nc2ccccc2OC)nc2ccccc12)c1ccccc1 | inactive |
| O=C(Cn1c(=O)nc(-c2ccccc2)c2cc(Cl)ccc21)NCc1ccc(Cl)cc1 | 10 µM (active) |
| COc1ccc2oc(-c3ccc(C)c(NC(=O)c4sc5ccccc5c4Cl)c3)nc2c1 | inactive |
| CCOc1ccc(CNC(=O)C2CCCN(S(=O)(=O)N(CC)c3ccc(OCC)cc3)C2)cc1 (stereo not given) | inactive |
| Cc1c(C(=O)N2CC(C)OC(C)C2)sc2nc(-c3ccccc3)cn12 (stereo not given) | inactive |
| Cc1ccnc(NC(=O)c2ccc(NC(=O)c3ccco3)cc2)c1 | inactive |
| COc1ccc(C(CCN(Cc2ccc(OC)c(OC)c2)C(=O)CCl)c2ccccc2)cc1 (stereo not given) | 3.98 µM (active) |
| O=C(CN1CCN(C2CCCCC2)CC1)Nc1ccccc1N1CCCCC1 | 15.8 µM (active) |
| CCCc1[nH]nc2c1C(c1ccc(OC)c(Cn3nc(C)c(Br)c3C)c1)C(C#N)=C(N)O2 (stereo not given) | 7.94 µM (active) |
| CNC(=O)CN1C(=O)c2ccccc2S1(=O)=O | inactive |
| Cn1c(=O)n(Cc2c(F)cccc2Cl)c(=O)c2c1nc1n2CCN1c1ccc(F)cc1 | inactive |
| c1ccc(Nc2n[nH]nc2-c2ccccc2)cc1 | inactive |
